Reference: PubChem BioAssay AID1159580 (chemical genetic matrix, 2015)
Screen size: about 5,500 compounds; about 2,000 (36%) were called active. Roughly 18% stayed inconclusive and do not appear here. No stated cut-off is given here; in the data, active means normalized growth mostly below about 0.91 (no sharp cut-off); inconclusive means no clear call, values can overlap the other calls; inactive means mostly above about 0.92. The list shows a part of the results.

Assay: chemical genetic growth profiling, strain panel (AID 1159580);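 further: tested at 20 µM; growth read once vehicle control cultures reached saturation at 30 °C; 1 = growth at the plate median or of vehicle wells; lower values mean less growth of the strain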
Conditions: growth OD
[1] = S. cerevisiae deletion strains, locus YDL101C, strain DUN1, active compounds read low
[2] = S. cerevisiae deletion strains, locus YHR030C, strain SLT2, active compounds read low
[3] = S. cerevisiae deletion strains, locus YBR229C, strain ROT2, active compounds read low
[4] = S. cerevisiae deletion strains, locus YDR150W, strain NUM1, active compounds read low
[5] = S. cerevisiae deletion strains, locus YEL061C, strain CIN8, active compounds read low
[6] = S. cerevisiae deletion strains, locus YHR087W, strain rtc3, active compounds read low
[7] = S. cerevisiae deletion strains, locus YJR043C, strain POL32, active compounds read low
[8] = S. cerevisiae deletion strains, locus YJR075W, strain HOC1, active compounds read low
[9] = S. cerevisiae deletion strains, locus YLR039C, strain RIC1, active compounds read low
[10] = S. cerevisiae deletion strains, locus YLR058C, strain SHM2 (second series), active compounds read low
[11] = S. cerevisiae deletion strains, locus YLR085C, strain ARP6, active compounds read low
[12] = S. cerevisiae deletion strains, locus YLR262C, strain YPT6, active compounds read low
[13] = S. cerevisiae deletion strains, locus YML094W, strain GIM5, active compounds read low
[14] = S. cerevisiae deletion strains, locus YMR219W, strain ESC1, active compounds read low
[15] = S. cerevisiae deletion strains, locus YMR263W, strain SAP30, active compounds read low
[16] = S. cerevisiae deletion strains, locus YMR307W, strain GAS1, active compounds read low
[17] = S. cerevisiae deletion strains, locus YNL153C, strain GIM3, active compounds read low
[18] = S. cerevisiae deletion strains, locus YNL298W, strain CLA4 (second series), active compounds read low
[19] = S. cerevisiae deletion strains, locus YNL322C, strain KRE1, active compounds read low
[20] = S. cerevisiae deletion strains, locus YNR030W, strain Alg12, active compounds read low
[21] = S. cerevisiae deletion strains, locus YPL055C, strain LGE1, active compounds read low
[22] = S. cerevisiae deletion strains, locus YPL241C, strain CIN2, active compounds read low
[23] = S. cerevisiae deletion strains, locus YPR135W, strain CTF4, active compounds read low
[24] = S. cerevisiae strains, strain wild type, active compounds read low

Measured: normalized growth

CCC1CCC(C)N(C(=S)Nc2ccc(Br)cc2C)C1 (centres undefined)
active: [2] 0.84
inactive: S. cerevisiae deletion strains, locus YAR019C, strain CDC15, active compounds read low 0.965 | S. cerevisiae deletion strains, locus YBL105C, strain PKC1, active compounds read low 0.976 | S. cerevisiae deletion strains, locus YBR135W, strain CKS1, active compounds read low 0.955 | S. cerevisiae deletion strains, locus YBR136W, strain MEC1, active compounds read low 0.971 | S. cerevisiae deletion strains, locus YBR160W, strain CDC28, active compounds read low 0.953 | S. cerevisiae deletion strains, locus YDL017W, strain CDC7, active compounds read low 0.966 | S. cerevisiae deletion strains, locus YDL028C, strain MPS1, active compounds read low 0.961 | [1] 0.958 | S. cerevisiae deletion strains, locus YDL108W, strain KIN28, active compounds read low 0.96 | S. cerevisiae deletion strains, locus YDL132W, strain cdc53, active compounds read low 0.956 | S. cerevisiae deletion strains, locus YDL214C, strain PRR2, active compounds read low 0.987 | S. cerevisiae deletion strains, locus YDR052C, strain DBF4, active compounds read low 0.969 | S. cerevisiae deletion strains, locus YDR054C, strain cdc34, active compounds read low 0.953 | S. cerevisiae deletion strains, locus YDR226W, strain ADK1, active compounds read low 0.963 | S. cerevisiae deletion strains, locus YDR477W, strain SNF1, active compounds read low 0.955 | S. cerevisiae deletion strains, locus YER123W, strain YCK3, active compounds read low 0.936 | S. cerevisiae deletion strains, locus YER133W, strain GLC7, active compounds read low 0.961 | S. cerevisiae deletion strains, locus YFL009W, strain cdc4, active compounds read low 0.956 | S. cerevisiae deletion strains, locus YFL029C, strain CAK1, active compounds read low 0.963 | S. cerevisiae deletion strains, locus YFR003C, strain YPI1, active compounds read low 0.978 | S. cerevisiae deletion strains, locus YFR019W, strain FAB1, active compounds read low 0.995 | S. cerevisiae deletion strains, locus YFR028C, strain CDC14, active compounds read low 0.967 | S. cerevisiae deletion strains, locus YGR040W, strain KSS1, active compounds read low 0.963 | S. cerevisiae deletion strains, locus YGR052W, strain FMP48, active compounds read low 1.11 | S. cerevisiae deletion strains, locus YGR092W, strain DBF2, active compounds read low 0.964 | S. cerevisiae deletion strains, locus YHR079C, strain IRE1, active compounds read low 0.979 | S. cerevisiae deletion strains, locus YHR082C, strain KSP1, active compounds read low 1.05 | S. cerevisiae deletion strains, locus YHR205W, strain SCH9, active compounds read low 0.993 | S. cerevisiae deletion strains, locus YIL147C, strain SLN1, active compounds read low 0.968 | S. cerevisiae deletion strains, locus YJL095W, strain BCK1, active compounds read low 0.913 | S. cerevisiae deletion strains, locus YJL128C, strain PBS2, active compounds read low 0.927 | S. cerevisiae deletion strains, locus YJL157C, strain FAR1, active compounds read low 0.986 | S. cerevisiae deletion strains, locus YJR016C, strain ILV3, active compounds read low 0.964 | S. cerevisiae deletion strains, locus YJR066W, strain TOR1 (second series), active compounds read low 1.01 | S. cerevisiae deletion strains, locus YJR066W, strain TOR1, active compounds read low 0.987 | S. cerevisiae deletion strains, locus YKL048C, strain ELM1, active compounds read low 0.956 | S. cerevisiae deletion strains, locus YKL067W, strain YNK1, active compounds read low 1 | S. cerevisiae deletion strains, locus YKL101W, strain HSL1, active compounds read low 0.95 | S. cerevisiae deletion strains, locus YKL193C, strain SDS22, active compounds read low 0.951 | S. cerevisiae deletion strains, locus YKL203C, strain TOR2, active compounds read low 1.05 | S. cerevisiae deletion strains, locus YLR113W, strain HOG1, active compounds read low 0.924 | S. cerevisiae deletion strains, locus YLR133W, strain CKI1, active compounds read low 0.98 | S. cerevisiae deletion strains, locus YLR403W, strain SFP1, active compounds read low 0.992 | S. cerevisiae deletion strains, locus YML070W, strain DAK1, active compounds read low 0.958 | S. cerevisiae deletion strains, locus YMR001C, strain CDC5, active compounds read low 0.961 | S. cerevisiae deletion strains, locus YMR205C, strain PFK2 (second series), active compounds read low 0.973 | S. cerevisiae deletion strains, locus YMR277W, strain FCP1, active compounds read low 0.962 | S. cerevisiae deletion strains, locus YNL006W, strain LST8, active compounds read low 0.966 | S. cerevisiae deletion strains, locus YNL020C, strain ARK1, active compounds read low 0.974 | S. cerevisiae deletion strains, locus YNL161W, strain CBK1, active compounds read low 0.948 | S. cerevisiae deletion strains, locus YNL183C, strain NPR1, active compounds read low 0.967 | S. cerevisiae deletion strains, locus YNL207W, strain RIO2, active compounds read low 0.957 | S. cerevisiae deletion strains, locus YNL222W, strain SSU72, active compounds read low 0.963 | S. cerevisiae deletion strains, locus YNL307C, strain MCK1 (second series), active compounds read low 0.948 | S. cerevisiae deletion strains, locus YOL078W, strain AVO1, active compounds read low 0.959 | S. cerevisiae deletion strains, locus YOL136C, strain PFK27, active compounds read low 0.964 | S. cerevisiae deletion strains, locus YOR061W, strain CKA2, active compounds read low 0.948 | S. cerevisiae deletion strains, locus YOR119C, strain RIO1, active compounds read low 1.08 | S. cerevisiae deletion strains, locus YOR231W, strain MKK1, active compounds read low 0.957 | S. cerevisiae deletion strains, locus YOR329C, strain SCD5, active compounds read low 0.968 | S. cerevisiae deletion strains, locus YPL031C, strain PHO85, active compounds read low 0.968 | S. cerevisiae deletion strains, locus YPL153C, strain RAD53, active compounds read low 0.955 | S. cerevisiae deletion strains, locus YPL204W, strain HRR25, active compounds read low 0.969 | S. cerevisiae deletion strains, locus YPL209C, strain IPL1, active compounds read low 0.967 | S. cerevisiae deletion strains, locus YPL256C, strain CLN2, active compounds read low 0.906 | S. cerevisiae deletion strains, locus YPR025C, strain CCL1, active compounds read low 0.959 | S. cerevisiae deletion strains, locus YPR106W, strain ISR1, active compounds read low 0.978 | S. cerevisiae deletion strains, locus YPR111W, strain DBF20, active compounds read low 0.979 | S. cerevisiae deletion strains, strain NNK1, active compounds read low 0.962 | S. cerevisiae deletion strains, strain TSCII, active compounds read low 0.95

O=c1[nH]c(-c2cc(Br)cs2)nc2ccc(Cl)cc12
active: [14] 1.13 [resistant]
inactive: S. cerevisiae deletion strains, locus YAL013W, strain DEP1, active compounds read low 1.01 | [3] 1.01 | [1] 1 | [4] 0.938 | [5] 1.01 | [2] 1.03 | [6] 1.04 | [7] 1.01 | [8] 1.06 | [9] 1.1 | [10] 1 | [11] 1.06 | [12] 1.07 | [13] 1.04 | [15] 0.954 | [16] 1.06 | [17] 1.04 | [18] 1.04 | [19] 1.01 | [20] 1.04 | [21] 0.896 | [22] 0.999 | [23] 1.07 | [24] 1.02

O=c1[nH]cnc2ccc(Br)cc12
inactive: [3] 1.01 | [1] 0.98 | S. cerevisiae deletion strains, locus YDL134C, strain PPH21, active compounds read low 1.01 | [4] 0.918 | [5] 0.998 | S. cerevisiae deletion strains, locus YGR078C, strain PAC10, active compounds read low 1 | [2] 0.994 | [6] 1.01 | S. cerevisiae deletion strains, locus YJL187C, strain SWE1, active compounds read low 1.01 | [7] 1.02 | [8] 1.01 | S. cerevisiae deletion strains, locus YKL190W, strain CNB1, active compounds read low 1.01 | [9] 1.02 | [10] 1.01 | [11] 1.01 | [12] 1.01 | [13] 0.98 | [14] 1.01 | [15] 0.949 | [16] 1.02 | [17] 1 | [18] 1.04 | [19] 1.01 | [20] 1.01 | [21] 0.921 | [22] 1.01 | [23] 0.97 | [24] 1
